Screening results: PubChem, National Center for Advancing Translational Sciences (NCATS)
JMJD2A Tudor inh – blocks the human JMJD2A Tudor domain; O75164; AlphaScreen JMJD2A-Tudor / H3K4me3 peptide binding; actives 4.4% (n = 390,000); Potency, µM (series often up to 114 µM), without a hit: at the highest dose activity change, negative = inhibition, most hits filed as inhibitors; note: potency is the fitted concentration of half-maximal effect; % is set by controls: 0 for no effect and ±100 for the full control effect; nearly all actives have a fitted effect of over 50% in size
CtBP-E1A inh – CtBP/E1A binding inhibition | actives 0.49% (n = 340,000) | AlphaScreen GST-E1A/His-CtBP binding, 1536-well; stronger effect = lower value | activity change, % (test concentration not listed); in the data active = activity change below about -65%; inconclusive = mostly about -30% to -63%; note: % is set by controls: 0 for no effect and ±100 for the full control effect
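Protein mix (5X: 125 nM each GST-E1A, His-CtBP) was incubated with pinned compound 2 h at 37 deg C in dark, in 50 mM Tris pH 8.0 buffer with 300 mM NaCl. Glutathione donor and nickel acceptor beads followed; AlphaScreen signal read after 1 h.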
BAZ2B inh – blocks human BAZ2B | Q9UIF8 | AlphaScreen BAZ2B-H3K14Ac peptide displacement | Potency, µM (doses to about 114 µM), for the others: top-dose activity change, negative = inhibition, most hits filed as inhibitors | actives 4.4% (n = 360,000); note: potency is the fitted concentration of half-maximal effect; % is set by controls: 0 for no effect and ±100 for the full control effect; nearly all actives have a fitted effect of over 60% in size
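AlphaScreen displacement: compounds (up to 110uM) incubated 30 min at room temperature with a preformed 50 nM BAZ2B/50 nM biotinylated H3K14Ac peptide complex in PBS pH 7.4 with Tween-20. Donor and acceptor beads at 10 ug/mL final added, 20 min light-protected before reading.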
Six1-Eya2 inh – blocks human Six1 binding to Eya2; actives 0.56% (n = 360,000); Q15475+O00167; activity change, % (concentration not given with the values); AlphaScreen GST-Six1/His-Eya2 binding, biochemical; stronger effect = lower value; in the data active = activity change below about -65%; inconclusive = mostly about -30% to -63%; note: % is set by controls: 0 for no effect and ±100 for the full control effect
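Homogeneous AlphaScreen proximity assay pairing GST-Six1 with His-tagged Eya2 (added as 5X mix: 250 nM and 500 nM) in 50 mM Tris pH 8.0, 300 mM NaCl, 1 mM TCEP. Glutathione donor and nickel acceptor beads; 1 h, 37 °C, dark.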
G9a inh – G9a (human) methyltransferase inhibition | Q96KQ7 | G9a H3K9 monomethylation, AlphaScreen, 2 h | Potency, µM (series often up to 102 µM), for the others: top-dose activity, negative = inhibition, actives largely listed as inhibitors | actives 8.8% (n = 350,000) | AID 504332; note: potency is the fitted concentration of half-maximal effect; % is set by controls: 0 for no effect and ±100 for the full control effect; nearly all actives have a fitted effect of over 75% in size
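Using a bead-based AlphaScreen, monomethylated H3K9 product from 2 h room-temperature reactions (G9a 20 nM, peptide 500 nM, SAM 20 uM) was detected with 0.5 ug/mL rabbit anti-H3K9me1 antibody.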
HP1b binding inh – blocks HP1-beta chromodomain binding to methylated histone tails | P83916 | AlphaScreen HP1-beta / biotin-H3K9me3 peptide binding | Potency, µM (highest dose often 114 µM), for the others: at the highest dose activity change, negative = inhibition, usual class: inhibitors | actives 0.56% (n = 390,000) | AID 540317; note: potency is the fitted concentration of half-maximal effect; nearly all actives have a fitted effect of over 70% in size
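AlphaScreen: HP1-beta (50 nM) preformed 30 min with biotin-H3(1-18)K9me3 peptide (50 nM) in PBS pH 7.4, 0.01% Tween-20. Compound added for 30 min at RT, then streptavidin donor/nickel chelate acceptor beads (10 ug/mL) for 30 min.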
* = called active by the depositor; ? = inconclusive; . = no result shown; [ ] = remark or other dose. A selection: hits, their analogues and other compounds. The true share with any hit is near 10%. Unless noted, calls come from the whole dose curve; as a rule, active = well fitted inhibition curve with a large enough effect; inconclusive = small, poorly fitted or top-dose-only effect; inactive = no such curve, though single readings can be large or run the other way.

SMILES	JMJD2A Tudor inh	CtBP-E1A inh	BAZ2B inh	Six1-Eya2 inh	G9a inh	HP1b binding inh
NC(=O)Cn1c(=O)n(Cc2ccco2)c(=O)c2c3c(sc21)CCCCC3	56µM*	-15	?	-25	20µM*	-45%
Cc1ccc(/C=C2\SC(=S)N(NS(=O)(=O)c3ccc(C)cc3)C2=O)cc1	?	.	50µM*	6	.	-5%
CC(=O)N1CCN(c2ncnc3sc(-c4ccccc4)cc23)CC1	-7%	-1	?	-18	2%[59 µM]	36%
C=CCOc1ccc(/C=C2/C(=O)ON=C2C)cc1OC	-13%	7	-35%	10	50µM*	27%
CC(=O)c1ccc(N2CCN(C(=O)c3cc4c(s3)-c3ccccc3OC4)CC2)cc1	-3%	.	10%	.	2%[59 µM]	36%
CC(=O)N(C)c1ccc(N2CCOCC2)c2c1C(=O)c1ccccc1C2=O	-31%	17	.	14	.	?
O=C(CN1C(=O)c2cccnc2Oc2ccc(Cl)cc21)NCCC1=CCCCC1	-5%	6	-36%	0	4%	33%
CCCCCC[n+]1c(-c2ccccc2)csc1Nc1ccccc1	-11%	2	18µM*	-15	16µM*	17%
CCC(C(=O)NC1CCCC1)n1c(C2CCCC2)nc2ccccc21 (centres undefined)	.	1	.	-1	.	.
C=CCN1CCN(C(c2ccc(OC)c(OC)c2)c2nnnn2C(C)(C)C)CC1 (centres undefined)	0%	10	79µM*	4	50µM*	50%
CC[N+](C)(CC)CC(O)COCC1COc2ccccc2O1 (centres undefined)	-23%	2	5%	9	6.3µM*	0%
Cc1ccccc1C(C(=O)NC1CCCC1)N(C(=O)CNC(=O)c1ccco1)c1cccnc1 (centres undefined)	.	.	-21%	.	-5%	.
CC(C)NC(=O)c1ccc2sc([C@@H]3O[C@H](CO)[C@H](O)[C@H](O)[C@H]3O)nc2c1	.	7	.	1	.	.
CSc1nc(O)c(C(c2ccc(O)cc2)c2c(O)nc(SC)[nH]c2=O)c(=O)[nH]1	-6%	-1	?	-3	10µM*	?
COc1ccc(-c2c(=O)n(OCc3ccccc3[N+](=O)[O-])c3ccccc3[n+]2[O-])c(OC)c1	-28%	-1	-32%	-6	45µM*	-2%
Cc1cc(C)cc(NC(=O)Cc2noc3ccccc23)c1	-18%	.	-12%	.	-2%[59 µM]	21%
COc1ccc(CCn2c(-c3ccc(C(C)(C)C)cc3)n[nH]c2=S)cc1OC	18µM*	0	-16%	-4	?	-31%
Cc1cc(C(=O)CSc2nnc(NCc3ccccc3)s2)c(C)n1C	?	-4	?	-16	?	-22%
CCOc1cc(CN2CCCCCC2)ccc1OC	2.2µM*	-4	?	23	.	-14%
Cc1onc(-c2ccccc2)c1C(=O)NC(=S)NNC(=O)c1cc(-c2ccc(F)cc2)n[nH]1	-18%	-1	-6%	-11	50µM*	12%
O=C(COC(=O)Cc1ccc(S(=O)(=O)N2CCOCC2)s1)NCCc1ccccc1	-27%	-11	50µM*	-7	?	4%
CCOc1ccc(CCNC(=O)C2CC(=O)N(c3ccc4c(c3)OCCO4)C2)cc1OCC (centres undefined)	-14%	2	0%	-6	-11%[12.7 µM]	32%
Nc1cc(N)cc(-c2nc3ccccc3o2)c1	?	-4	.	-10	.	-2%
O=C(/C=C/c1ccco1)c1ccc(NC(=O)C23CC4CC(CC(C4)C2)C3)cc1	?	6	35µM*	-3	4.5µM*	?
O=C(Nc1ccccc1N1CCCC1)C1CCN(C(=O)c2ccc(Cl)cc2)CC1	-29%	-15	-10%	-8	50µM*	-12%
SMILES	JMJD2A Tudor inh	CtBP-E1A inh	BAZ2B inh	Six1-Eya2 inh	G9a inh	HP1b binding inh
COc1ccc(CCC(C(O)C(F)(F)F)S(=O)c2ccccc2)cc1 (centres undefined)	40µM*	11	8%	-1	?	5%
Cc1cc(/C=N/n2cnnc2)c(C)n1-c1ccccc1	-6%	-8	-13%	-10	6%[59 µM]	0%
COc1ccc(NC(=O)/C(C#N)=C/c2ccc(C)o2)cc1	-18%	.	-3%	.	-3%[59 µM]	15%
COc1cc2c(cc1OC)CN(Cc1cc(=O)n3cc(C)ccc3n1)CC2	-16%	0	-1%	5	35µM*	36%
CCOC(=O)Cc1csc(-n2sc3ccccc3c2=O)n1	18µM*	-5	5µM*	-12	1.1µM*	?
O=C(NCCc1ccccc1)C1CCC(=O)N1C1CCCC1 (centres undefined)	-3%	6	8%	4	-10%	21%
Cc1ccc(S(=O)(=O)NNC(=O)c2cnn(-c3ccc(Cl)cc3)c2C(F)(F)F)cc1	-17%	0	-21%	-5	56µM*	1%
COc1ccc2c(=O)c3ccccc3oc2c1	-4%	8	8%	0	.	51%
CN(C)c1ccc(CNc2nc(-c3ccco3)nn2S(C)(=O)=O)cc1	-34%	.	?	.	?	25%
COc1ccc(/C(O)=C2/C(=O)C(=O)N(CCN3CCOCC3)C2c2ccc(C)cc2)cc1 (centres undefined)	-22%	30	-20%[57.1 µM]	-3	45µM*	33%
COc1cc(C(=O)OCC(=O)Nc2c(F)cccc2F)cc(OC)c1C	5%[11.4 µM]	.	?	8	45µM*	17%
O=C(CC1SC2=NCCN2C1=O)Nc1ccc(Cl)cc1 (centres undefined)	-9%	-11	0%	8	-2%[59 µM]	17%
Cc1ccc(C(=O)N2CCN(c3ccc(F)cc3)CC2)cc1NC(=O)c1nsc2ccccc12	-35%	.	-17%	.	-39%[59 µM]	4%[57 µM]
C#CCOCCOCCOCCNc1nc(N2CCN(C(=O)[C@H](CCC(=O)O)n3cc([C@@H](N)CCCCN)nn3)CC2)nc(N2CCN(C(=O)[C@H](CCC(=O)O)n3cc([C@@H](N)CCCCN)nn3)CC2)n1	56µM*	-23	.	-23	.	-9%
CN1CCN(c2ncc3ncc(=O)n(C4CC4)c3n2)CC1	.	.	.	.	0%[0.501 µM]	.
Cc1ccc(Cn2c(O)c(N=NC(=S)Nc3ccccc3F)c3ccccc32)cc1	?	.	40µM*	-19	11µM*	-8%
Cc1cccc(C2NC(=O)c3c(sc(C)c3C)N2)c1O (centres undefined)	-15%	-4	-10%	-1	4%[12.7 µM]	16%
CCN(CC)C(=O)CSc1nc2cc3c(cc2c(=O)n1Cc1ccc(C(=O)NCCc2ccc(OC)c(OC)c2)cc1)OCO3	-13%	.	-9%	.	-6%[59 µM]	30%
CCOC(=O)C1=C(C)N=c2s/c(=C\c3ccc(OC(C)=O)c(OCC)c3)c(=O)n2C1/C=C/c1ccccc1 (centres undefined)	45µM*	-12	2%	-3	-1%[59 µM]	3%
